# Experimental data as given in PubChem BioAssay (Tox21).
# Records with an inconclusive call do not appear. Where a call stands in place of a potency, no number is given. Unmarked numbers belong to inactive results. The source made the active and inactive calls. Unless noted, calls come from the whole dose curve; as a rule, active = well fitted curve in the direction sought with a large enough effect in the repeat runs; inconclusive = weak or mixed curves; inactive = no such curve, though single readings can be large; an effect the other way counts as inactive or inconclusive.
# Target: Androgen receptor (Homo sapiens) (UniProt P10275)
# Sequence (P10275 whole entry, looked up): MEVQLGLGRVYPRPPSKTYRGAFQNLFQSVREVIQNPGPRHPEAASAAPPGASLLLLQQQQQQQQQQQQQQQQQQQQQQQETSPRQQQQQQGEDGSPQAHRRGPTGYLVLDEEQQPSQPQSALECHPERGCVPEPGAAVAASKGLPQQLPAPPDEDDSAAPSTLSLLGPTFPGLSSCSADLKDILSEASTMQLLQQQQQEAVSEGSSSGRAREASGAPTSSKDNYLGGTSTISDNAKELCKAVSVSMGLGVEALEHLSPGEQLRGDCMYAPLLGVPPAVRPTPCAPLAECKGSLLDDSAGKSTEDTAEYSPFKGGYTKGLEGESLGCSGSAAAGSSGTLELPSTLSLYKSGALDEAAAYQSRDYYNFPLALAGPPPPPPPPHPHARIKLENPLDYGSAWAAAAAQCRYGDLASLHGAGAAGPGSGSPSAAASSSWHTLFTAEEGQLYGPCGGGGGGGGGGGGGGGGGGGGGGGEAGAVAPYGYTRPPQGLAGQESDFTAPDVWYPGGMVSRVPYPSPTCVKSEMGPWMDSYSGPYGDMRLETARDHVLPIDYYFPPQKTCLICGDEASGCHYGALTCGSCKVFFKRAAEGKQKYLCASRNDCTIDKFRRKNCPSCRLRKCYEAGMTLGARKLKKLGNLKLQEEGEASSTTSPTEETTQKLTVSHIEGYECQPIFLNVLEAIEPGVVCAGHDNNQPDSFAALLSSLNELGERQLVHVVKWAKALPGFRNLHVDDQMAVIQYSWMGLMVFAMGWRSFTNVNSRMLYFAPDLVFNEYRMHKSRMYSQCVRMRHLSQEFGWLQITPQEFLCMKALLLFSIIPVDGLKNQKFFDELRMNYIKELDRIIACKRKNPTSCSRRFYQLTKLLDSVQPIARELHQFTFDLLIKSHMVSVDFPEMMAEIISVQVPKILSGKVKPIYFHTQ
# Assay: qHTS assay to identify small molecule antagonists of the androgen receptor (AR) signaling pathway using the MDA cell line (AID 743042; note: nearly all actives have a fitted effect of over 55% in size)
# Settings: MDA-kb2 AR-luc, MMTV luciferase, R1881 antagonist, 16 h; series mostly up to 70.3 µM
# Summary of the method: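 Antagonist mode: compounds plus R1881 agonist added to MDA-kb2 AR-luc cells, incubated 16 h at 37C. Luciferase reporter luminescence quantified, with multiplexed CellTiter-Fluor readout for cell viability.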
row,Compound,Potency
1,CCOP(=O)(OCC)Oc1nc(Cl)c(Cl)cc1Cl,inactive
2,Nc1c(Cl)c(Cl)c(Cl)c(Cl)c1Cl,inactive
3,BrCC(Br)(Br)Br,inactive

# Tested on: not listed separately
# Assay: qHTS assay to identify small molecule antagonists of the thyroid receptor (TR) signaling pathway - cell viability counter screen (AID 743064); note: nearly all actives have a fitted effect of over 50% in size; note: potency is the fitted concentration of half-maximal effect
# Settings: GH3.TRE-Luc viability, CellTiter-Fluor, 24 h; series mostly up to 70.3 µM
# Summary of the method: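 Rat GH3 pituitary tumor cells stably expressing two TR response elements driving luciferase were plated, rested 4 h, then dosed with library compounds and T3 (1 nM final). After 23.5 h at 37 °C, CellTiter-Fluor was added for 30 min and fluorescence recorded.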
Compound,"activity change, negative = cytotoxic",Potency
Clc1c(Cl)c(Cl)c(Cl)c(Cl)c1Cl,-0.947% [at 8.44 µM],
O.O.O.O.O.O.O=S(=O)([O-])[O-].[Ni+2],,inactive
CC(=O)[O-].CC(=O)[O-].O.O.O.[Pb+2],,inactive
Oc1cc(Cl)cc(Cl)c1,,inactive
CC(=O)[O-].CC(=O)[O-].CC(=O)[O-].[Sb+3],15.9% [at 8.44 µM],
CC(=O)O.CC(=O)O.CC(=O)O.CC(=O)O.CC(=O)O.CC(=O)O.CC(=O)O.O.O.[Cr].[Cr].[Cr],,inactive
CC(=O)[O][Sn]([c]1ccccc1)([c]1ccccc1)[c]1ccccc1,,0.172 µM (active)
Cc1cccc(Cc2cnc[nH]2)c1C,,inactive
CC(=O)[O-].CC(=O)[O-].CC(=O)[O-].[Cr+3],,54.3 µM (active)
OCC(Br)CBr (centres undefined),,inactive
CCCN,,inactive
O=C1C[C@@H]2OCC=C3CN4CC[C@]56c7ccccc7N1[C@H]5[C@H]2[C@H]3C[C@H]46,,inactive
Cc1cc2c3c(c1)C(c1ccccc1)=N[C@@H](NC(=O)c1ccncc1)C(=O)N3CC2,,inactive
CCCCCON=O,,inactive
CCCCn1cc[n+](C)c1 (tested in a mixture with another compound),,inactive
O=[N+]([O-])c1cccc2cccc([N+](=O)[O-])c12,,inactive
COP(=S)(OC)Oc1ccc([N+](=O)[O-])c(C)c1,,inactive
COP(=O)(OC)Oc1ccc([N+](=O)[O-])cc1,,inactive
BrCC(Br)(Br)Br,,inactive
CCC[CH2][Sn]([CH2]CCC)([O]C(C)=O)[O]C(C)=O,,19.5 µM (active)

# Tested on: not listed separately
# Assay: qHTS assay to identify small molecule antagonists of the thyroid receptor (TR) signaling pathway (AID 743065); note: nearly all actives have a fitted effect of over 55% in size; note: potency is the fitted concentration of half-maximal effect
# Settings: GH3.TRE-Luc, T3-stimulated luciferase inhibition, 23.5 h; series mostly up to 70.3 µM
# Summary of the method: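 Antagonism measured as loss of luciferase signal in GH3 cells stably carrying a TRE-luciferase reporter, co-treated with compound and T3 (1 nM final) for 23.5 h at 37 C. Viability was read in the same well by CellTiter-Fluor.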
row,Compound,Potency
1,CCOP(=O)(OCC)Oc1nc(Cl)c(Cl)cc1Cl,24.2 µM (active)
2,CN1C(=O)[C@@H](NC(=O)c2cc3ccccc3[nH]2)N=C(c2ccccc2)c2ccccc21,5.96 µM (active)
3,ClCBr,inactive
4,Nc1c(Cl)c(Cl)c(Cl)c(Cl)c1Cl,inactive
5,Cc1cccc(Cc2cnc[nH]2)c1C,inactive
6,OCC(Br)CBr (centres undefined),inactive
7,Cc1cc2c3c(c1)C(c1ccccc1)=N[C@@H](NC(=O)c1ccncc1)C(=O)N3CC2,24.3 µM (active)
8,CCCCCON=O,inactive
9,c1ccc(Nc2ccc(Nc3ccccc3)cc2)cc1,9.65 µM (active)
10,Oc1ccc2[nH]cc(CCCCN3CC=C(c4ccccc4)CC3)c2c1,11.9 µM (active)
11,CC(O)C(=O)[O][Hg][c]1ccccc1 (centres undefined),0.344 µM (active)
12,BrCC(Br)(Br)Br,inactive
13,O=C(N[C@H]1N=C(c2ccccc2F)c2cccc3c2N(CC3)C1=O)c1cc2ccccc2[nH]1,5.96 µM (active)
14,CCC[CH2][Sn]([CH2]CCC)([O]C(C)=O)[O]C(C)=O,3.89 µM (active)
15,c1ccc(N=NNc2ccccc2)cc1,inactive

# Tested on: thyroid hormone receptor (rat, GH3 cells)
# Assay: qHTS assay to identify small molecule agonists of the thyroid receptor (TR) signaling pathway (AID 743066; calls by dose curve)
# Settings: GH3.TRE-Luc cells, TR agonist luciferase, 24 h; series mostly up to 83.9 µM
Compound,activation,Potency
Clc1c(Cl)c(Cl)c(Cl)c(Cl)c1Cl,-1.24% [at 8.08 µM],
CCOP(=O)(OCC)Oc1nc(Cl)c(Cl)cc1Cl,,inactive
CC(=O)[O-].CC(=O)[O-].O.O.O.[Pb+2],,inactive
CN1C(=O)[C@@H](NC(=O)c2cc3ccccc3[nH]2)N=C(c2ccccc2)c2ccccc21,,inactive
Oc1cc(Cl)cc(Cl)c1,,inactive
Cc1c([N+](=O)[O-])cc2c(c1[N+](=O)[O-])C(C)(C)CC2(C)C,,inactive
CC(=O)[O-].CC(=O)[O-].CC(=O)[O-].[Sb+3],0.26% [at 8.08 µM],
ClCBr,,inactive
O.O.O.O=C([O-])[C@H]([O-])[C@@H]([O-])C(=O)[O-].O=C([O-])[C@H]([O-])[C@@H]([O-])C(=O)[O-].[K+].[K+].[Sb+3].[Sb+3],,inactive
CC(=O)O.CC(=O)O.CC(=O)O.CC(=O)O.CC(=O)O.CC(=O)O.CC(=O)O.O.O.[Cr].[Cr].[Cr],,inactive
CCCC[N+]1(C)CCCC1 (tested in a mixture with another compound),,inactive
Nc1c(Cl)c(Cl)c(Cl)c(Cl)c1Cl,,inactive
Cc1cccc(Cc2cnc[nH]2)c1C,,inactive
CCCCC(CC)COC(=O)OOC(C)(C)C (centres undefined),,inactive
CC(=O)[O-].CC(=O)[O-].CC(=O)[O-].[Cr+3],,inactive
COC(=O)C(C)N(C(=O)c1ccco1)c1c(C)cccc1C (centres undefined),,inactive

Compound,activation,Potency
OCC(Br)CBr (centres undefined),,inactive
O=C1C[C@@H]2OCC=C3CN4CC[C@]56c7ccccc7N1[C@H]5[C@H]2[C@H]3C[C@H]46,,inactive
COP(=S)(OC)Oc1nc(Cl)c(Cl)cc1Cl,,inactive
Cc1cc2c3c(c1)C(c1ccccc1)=N[C@@H](NC(=O)c1ccncc1)C(=O)N3CC2,,inactive
CCCCCON=O,,inactive
c1ccc(Nc2ccc(Nc3ccccc3)cc2)cc1,,inactive
Oc1ccc2[nH]cc(CCCCN3CC=C(c4ccccc4)CC3)c2c1,,inactive
CCCCn1cc[n+](C)c1 (tested in a mixture with another compound),,inactive
O=[N+]([O-])c1cccc2cccc([N+](=O)[O-])c12,,inactive
COP(=S)(OC)Oc1ccc([N+](=O)[O-])c(C)c1,,inactive
COP(=O)(OC)Oc1ccc([N+](=O)[O-])cc1,,inactive
BrCC(Br)(Br)Br,,inactive
O=C(N[C@H]1N=C(c2ccccc2F)c2cccc3c2N(CC3)C1=O)c1cc2ccccc2[nH]1,,inactive
CCC[CH2][Sn]([CH2]CCC)([O]C(C)=O)[O]C(C)=O,,inactive
c1ccc(N=NNc2ccccc2)cc1,,inactive
